# Results filed as inconclusive are left out. Active and inactive are the calls of the source. The call rests on the fitted dose curve; in most records, active means well fitted cell-killing curve with a large enough effect in the repeat runs; inconclusive means weak or mixed curves, or effect the other way; inactive means no such curve, though single readings can be large or run the other way.
# Assay: qHTS assay for small molecule activators of the heat shock response signaling pathway - cell viability counter screen (AID 743209); further: nearly all actives have a fitted effect of over 50% in size
# Conditions: HSE-bla HeLa viability, CellTiter-Glo luminescence, 5 h; series mostly up to 62.6 µM
# Source text: U.S. Tox21 Program National Center for Advancing Translational Sciences [NCATS] NIH Chemical Genomics Center [NCGC] U.S. Environmental Protection Agency [EPA] National Institutes of Environmental Health Sciences [NIEHS] National Toxicology Program [NTP] U.S. Food and Drug Administration [FDA] Tox21 Assay Overview: Various chemicals, environmental and physiological stress conditions may lead to the activation of heat shock response/ unfolded protein response (HSR/UPR). There are three heat shock transcription factors (HSFs) (HSF-1, -2, and -4) mediating transcriptional regulation of the human HSR. To identify the compounds that activate HSR signaling, HSE-bla HeLa cell line (Invitrogen, Carlsbad, CA, USA) containing a beta-lactamase reporter gene under the control of the heat shock response elements was used to screen Tox21 10K compound library. The cytotoxicity of the Tox21 compound library against the HSE-bla HeLa cell line was tested in parallel by measuring the cell viability using CellTiter-Glo assay (Promega, Madison, WI) in the same wells.
# Tox21 Assay Protocol Summary: The CellSensor HSE-bla HeLa cells (Invitrogen, Carlsbad, CA, USA) were dispensed at 1500 cells/6uL/well into 1536-well black wall/clear bottom plates using a Multidrop combi (Thermo Fisher Scientific, Waltham, MA) dispenser. After the assay plates were incubated at 37 C and 5% CO2 overnight, 23 nL of compounds dissolved in DMSO, positive controls or DMSO only was transferred to the assay plate by a Pintool station (Kalypsys, San Diego, CA). The plates were incubated at 37 C for 5 h. After 1 uL of LiveBLAzerTM B/G FRET substrate was added using a Flying Reagent Dispenser (FRD, Beckman Coulter, Indianapolis, IN, USA), the plates were incubated at room temperature for 2.5 h, and fluorescence intensity was measured by an Envision plate reader (PerkinElmer, Shelton, CT). For cell viability readout that measures cytotoxicity, 3 ul/well of CellTiter-Glo reagent was added into the assay plates using a FRD. After 30 min incubation at room temperature, the luminescence intensity in the plates was measured using a ViewLux (PerkinElmer) plate reader.
row,SMILES,outcome
1,CN(C)CCC(c1ccccc1)c1ccccn1 (stereo not given),inactive
2,CC1CCC2CC1C2(C)C (stereo not given),inactive
3,NNc1nncc2ccccc12,inactive
4,O=C(O)CCCC[C@@H]1SC[C@@H]2NC(=O)N[C@@H]21,inactive
5,c1ccc(OCCOc2ccccc2)cc1,inactive
6,CC(C)CC(=O)CC(C)C,inactive
7,CCCCCOC(C)=O,inactive
8,CC1=C(C)S(=O)(=O)CCS1(=O)=O,inactive
9,CC1=CC(=O)NS(=O)(=O)O1,inactive
10,c1c[nH]cn1,inactive
11,OCCOCCOCCO,inactive
12,CCCCCCCCC/C=C/CC1CC(=O)OC1=O (stereo not given),inactive
13,OC[C@H]1O[C@@](CO)(O[C@H]2O[C@H](CO)[C@@H](O)[C@H](O)[C@H]2O)[C@@H](O)[C@@H]1O,inactive
14,c1ccc2c(c1)ccc1ccccc12,inactive
15,COS(C)(=O)=O,inactive
16,CCCCCCCC(=O)OC,inactive
17,CC(C)c1ccc(S(=O)(=O)O)cc1,inactive
18,CC(=O)Nc1ccccc1,inactive
19,C=CCOC(=O)c1ccccc1C(=O)OCC=C,inactive
20,CCN(CC)c1ccc(C(=O)c2ccccc2C(=O)O)c(O)c1,inactive

row,SMILES,outcome
1,C=C(C)C(=O)O[C@H]1C[C@@H]2CC[C@@]1(C)C2(C)C,inactive
2,CC(=O)c1ccccc1,inactive
3,CCOC(=O)NNc1nncc2ccccc12,inactive
4,CCCCC(CC)COC(=O)CS (stereo not given),inactive
5,COc1ccc(Nc2ccccc2)c(C)c1,inactive
6,CCCCCCCCCCCCCCO,inactive
7,O=C(CC(C(=O)OC1CCCCC1)S(=O)(=O)O)OC1CCCCC1 (stereo not given),inactive
8,Cc1cccnc1,inactive
9,Cc1cc(C)c(C)cc1C,inactive
10,CC1=CCC2CC1C2(C)C (stereo not given),inactive
11,CCCC(C)=O,inactive
12,O=S1(=O)CC=CC1,inactive
13,O=C(O)c1ccccc1C(c1ccc(O)cc1)c1ccc(O)cc1,inactive
14,CC(=O)OCC(=O)[C@@]12N=C(C)O[C@@H]1C[C@H]1[C@@H]3CCC4=CC(=O)C=C[C@]4(C)[C@H]3[C@@H](O)C[C@@]12C,inactive
15,O=C(O)c1cc(O)c(O)c(O)c1,inactive
16,COc1ccc(Cl)cc1C(=O)NCCc1ccc(S(=O)(=O)NC(=O)NC2CCCCC2)cc1,inactive
17,Cc1cnc(C(=O)NCCc2ccc(S(=O)(=O)NC(=O)NC3CCCCC3)cc2)cn1,inactive
18,CCCCCC/C(C=O)=C\c1ccccc1,inactive
19,COc1cc(Cc2cnc(N)nc2N)cc(OC)c1OC,inactive
20,CCCCCCOCCO,inactive

# Reference: PubChem BioAssay (Tox21)
